According to PubChem BioAssay:
Calls of active or inactive are those of the source.

What was measured:
[1] = test system: Plasmodium falciparum Sir2 (PF13_0152, Sir2A); assay: pfSir2 binders on small-molecule microarrays, primary screen, biochemical, small-molecule microarray, 635 nm fluorescence (AID 1098); conditions: small-molecule microarray binding, fluorescence 635 nm; higher = more signal;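 note: score merges spot fluorescence intensity with its signal-to-noise ratio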
[2] = small-molecule microarray binders of probe aDKK1, primary screen, biochemical, biotinylated probe, 635/667 nm fluorescence (AID 1099); conditions: higher = more signal;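 note: score merges 667nm spot fluorescence with signal to noise across triplicate slides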
[3] = small-molecule microarray binders of probe aCHRDL2, primary screen, biochemical, biotinylated probe, 635/667 nm fluorescence (AID 1100); conditions: higher = more signal
[4] = splicing luciferase reporter signal modulators, primary screen, spliceosome inhibition project, cell-based, HEK293, splice +/- reporter (AID 1101); conditions: luminescence, 24 h, higher = more signal, called active from +8 up or from −8 down;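 note: HEK293 cells carrying a splicing-competent luciferase reporter gene; test concentration not given here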
[5] = biological target: Fibroblast growth factor 10 (Homo sapiens) (UniProt O15520); assay: FGF10 binders on small-molecule microarrays, primary screen, biochemical, small-molecule microarray, 635 nm fluorescence (AID 1102); conditions: FGF10 binding, fluorescence 635 nm, higher = more signal
Fibroblast growth factor 10 (Homo sapiens), sequence (O15520 whole entry, looked up): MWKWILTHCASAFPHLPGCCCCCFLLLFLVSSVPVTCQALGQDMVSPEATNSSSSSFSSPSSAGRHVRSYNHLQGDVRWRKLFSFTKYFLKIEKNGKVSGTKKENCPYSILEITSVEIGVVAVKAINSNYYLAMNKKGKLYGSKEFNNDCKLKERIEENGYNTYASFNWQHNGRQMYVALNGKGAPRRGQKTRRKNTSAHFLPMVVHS

[6] = test system: glycogen synthase kinase-3 (GSK3A per assay name; protocol says GSK3B); assay: GSK3 binders on small-molecule microarrays, primary screen, biochemical, small-molecule microarray, 635 nm fluorescence, GSK3A (AID 1103); conditions: small-molecule microarray binding, fluorescence 635 nm; higher = more signal; note: the record names both GSK3A and GSK3B
[7] = biological target: Epidermal growth factor receptor (Homo sapiens) (UniProt P00533); assay: EGFR binders on small-molecule microarrays, primary screen, biochemical, small-molecule microarray, 635 nm fluorescence (AID 1104); conditions: EGFR binding, higher = more signal;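 note: score merges 667 nm emission intensity with spot signal to noise over triplicate slides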
Epidermal growth factor receptor (Homo sapiens), sequence (P00533 whole entry, looked up): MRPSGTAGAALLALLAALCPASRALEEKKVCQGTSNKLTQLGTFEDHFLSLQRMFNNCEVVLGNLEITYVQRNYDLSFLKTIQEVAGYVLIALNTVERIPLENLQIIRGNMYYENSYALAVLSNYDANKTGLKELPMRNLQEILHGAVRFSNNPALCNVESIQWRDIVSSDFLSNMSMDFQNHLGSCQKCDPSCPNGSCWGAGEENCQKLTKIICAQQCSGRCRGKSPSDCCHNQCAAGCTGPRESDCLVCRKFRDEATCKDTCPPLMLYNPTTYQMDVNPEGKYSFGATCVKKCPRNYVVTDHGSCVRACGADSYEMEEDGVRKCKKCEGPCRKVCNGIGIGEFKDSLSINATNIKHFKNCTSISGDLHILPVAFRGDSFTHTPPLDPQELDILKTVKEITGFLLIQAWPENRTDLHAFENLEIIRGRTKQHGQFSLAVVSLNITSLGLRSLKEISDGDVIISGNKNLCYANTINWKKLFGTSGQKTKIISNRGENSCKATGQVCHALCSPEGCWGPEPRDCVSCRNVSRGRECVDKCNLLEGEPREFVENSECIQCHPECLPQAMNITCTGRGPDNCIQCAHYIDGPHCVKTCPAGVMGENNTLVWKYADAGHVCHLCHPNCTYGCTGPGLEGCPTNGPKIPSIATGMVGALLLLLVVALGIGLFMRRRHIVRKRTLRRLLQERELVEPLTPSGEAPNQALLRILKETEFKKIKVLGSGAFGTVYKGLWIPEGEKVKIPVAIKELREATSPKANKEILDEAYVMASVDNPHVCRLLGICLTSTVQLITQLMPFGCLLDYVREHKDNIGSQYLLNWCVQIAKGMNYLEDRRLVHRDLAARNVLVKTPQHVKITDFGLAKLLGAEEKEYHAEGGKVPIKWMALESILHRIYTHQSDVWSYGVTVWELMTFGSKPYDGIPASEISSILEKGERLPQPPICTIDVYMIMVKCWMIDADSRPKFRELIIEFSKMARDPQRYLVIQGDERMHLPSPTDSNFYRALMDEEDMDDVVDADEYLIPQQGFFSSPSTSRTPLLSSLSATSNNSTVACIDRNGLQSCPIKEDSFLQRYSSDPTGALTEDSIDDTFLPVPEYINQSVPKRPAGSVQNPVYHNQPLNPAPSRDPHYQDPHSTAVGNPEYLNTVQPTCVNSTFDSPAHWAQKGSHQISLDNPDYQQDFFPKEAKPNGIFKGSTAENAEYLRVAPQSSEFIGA

[8] = biological target: Follistatin-related protein 3 (Homo sapiens) (UniProt O95633); assay: FSTL3 binders on small-molecule microarrays, primary screen, biochemical, small-molecule microarray, 635 nm fluorescence (AID 1105); conditions: FSTL3 binding, higher = more signal;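 note: score merges emission near 667 nm and signal to noise per printed spot across three slides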
Follistatin-related protein 3 (Homo sapiens), sequence (O95633 whole entry, looked up): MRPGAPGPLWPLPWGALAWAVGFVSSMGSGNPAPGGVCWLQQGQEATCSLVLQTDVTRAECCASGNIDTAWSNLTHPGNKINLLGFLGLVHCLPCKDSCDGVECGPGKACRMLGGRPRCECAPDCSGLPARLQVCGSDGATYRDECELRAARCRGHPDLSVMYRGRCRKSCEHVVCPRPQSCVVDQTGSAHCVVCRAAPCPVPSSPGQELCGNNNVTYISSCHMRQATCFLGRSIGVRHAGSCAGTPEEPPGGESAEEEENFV

[9] = biological target: Dickkopf-related protein 1 (Homo sapiens) (UniProt O94907); assay: DKK1 binders on small-molecule microarrays, primary screen, biochemical, small-molecule microarray, 635 nm fluorescence scan (AID 1106); conditions: DKK1 binding, higher = more signal;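 note: score merges emission near 667 nm with signal to noise over three replicate slides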
Dickkopf-related protein 1 (Homo sapiens), sequence (O94907 whole entry, looked up): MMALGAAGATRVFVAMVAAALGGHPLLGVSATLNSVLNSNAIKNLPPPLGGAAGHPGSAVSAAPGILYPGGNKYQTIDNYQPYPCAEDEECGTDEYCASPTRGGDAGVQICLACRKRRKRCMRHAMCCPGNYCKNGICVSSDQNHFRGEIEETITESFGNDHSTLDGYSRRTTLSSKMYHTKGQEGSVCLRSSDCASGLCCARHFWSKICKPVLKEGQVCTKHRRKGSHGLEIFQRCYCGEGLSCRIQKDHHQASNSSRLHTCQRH

[10] = test system: Inhibin beta A chain (activin A); assay: INHBA (activin A) binders on microarrays, primary screen, biochemical, small-molecule microarray, 635 nm fluorescence scan (AID 1107); conditions: small-molecule microarray binding, higher = more signal;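 note: mouse activin A protein probed at 4.33 µg/mL on printed slides; score merges bound-protein fluorescence near 667 nm with spot signal-to-noise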
[11] = test system: Human papillomavirus type 1a protein E7 (residues 44-93); assay: HPV1a E7 fragment binders on microarrays, primary screen, biochemical, small-molecule microarray, residues 44-93, 635 nm fluorescence (AID 1108); conditions: small-molecule microarray binding, fluorescence 635 nm; higher = more signal;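 note: E7 fragment applied at 1 µg/mL in TBST for 1 h at 4 C; score combines spot fluorescence with its signal to noise ratio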
[12] = modulators of HCV replicon luciferase signal, primary screen, HCV replication inhibitor project, Huh7 cells, luciferase reporter (AID 1109); conditions: 48 h, higher = more signal;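 note: huh7 hepatoma cells harbouring a luciferase neomycin HCV replicon reporter; luciferase luminescence as measure of HCV replicon replication; test concentration not given here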
[13] = biological target: Left-right determination factor 2 (Homo sapiens) (UniProt O00292); assay: LEFTY2 binders on small-molecule microarrays, primary screen, biochemical, small-molecule microarray, 635 nm fluorescence scan (AID 1110); conditions: LEFTY2 binding, higher = more signal
Left-right determination factor 2 (Homo sapiens), sequence (O00292 whole entry, looked up): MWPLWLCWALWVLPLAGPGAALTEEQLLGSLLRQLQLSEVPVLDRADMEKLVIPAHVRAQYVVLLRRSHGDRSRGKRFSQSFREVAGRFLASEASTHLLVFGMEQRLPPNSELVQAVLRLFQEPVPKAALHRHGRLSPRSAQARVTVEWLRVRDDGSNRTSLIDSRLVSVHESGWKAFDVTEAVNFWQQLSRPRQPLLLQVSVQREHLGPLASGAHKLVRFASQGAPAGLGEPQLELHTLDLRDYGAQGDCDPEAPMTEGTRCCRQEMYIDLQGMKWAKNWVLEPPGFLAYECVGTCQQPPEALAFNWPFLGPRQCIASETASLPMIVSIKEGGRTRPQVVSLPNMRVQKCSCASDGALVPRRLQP

[14] = biological target: Calmodulin-1 (Homo sapiens) (UniProt P0DP23); assay: CALM1 binders on microarrays, EGTA buffer, profiling panel, biochemical, small-molecule microarray, Cy5-labelled CALM1 (AID 1111); conditions: Cy5-CALM1 binding fluorescence, higher = more signal;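 note: labelled calmodulin applied in Tris saline Tween buffer holding calcium plus EGTA and DTT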
[15] = biological target: Calmodulin-1 (Homo sapiens) (UniProt P0DP23); assay: calcium-bound CALM1 binders on microarrays, profiling panel, artefact control for SMM control-protein annotation, biochemical, small-molecule microarray, Cy5-labelled CALM1, plus calcium (AID 1112); conditions: Cy5-CALM1 binding fluorescence, higher = more signal;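 note: score merges spot fluorescence with signal to noise from triplicate slides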
[16] = small-molecule microarray binders of probe aWnt5a, primary screen, biochemical, biotinylated probe, 635/667 nm fluorescence (AID 1113); conditions: higher = more signal;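 note: score merges 667 nm fluorescence intensity with signal-to-noise per printed feature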
[17] = small-molecule microarray binders of probe aShh, primary screen, biochemical, biotinylated probe, 635/667 nm fluorescence (AID 1114); conditions: higher = more signal;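 note: probe is biotin-labelled aShh protein from a stem cell growth factor screen; measures binding of labelled protein to compounds printed on the slide; score merges feature fluorescence at 667 nm with signal-to-noise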
[18] = small-molecule microarray binders of probe aNog, primary screen, biochemical, biotinylated probe, 635/667 nm fluorescence (AID 1115); conditions: higher = more signal;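 note: probe is biotinylated aNog protein used at 0.15 µg/mL for 1 h at 4 C; z-score combines 667 nm fluorescence of each spot with its signal to noise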
[19] = biological target: Torsin-1A-interacting protein 1 (Homo sapiens) (UniProt Q5JTV8); assay: LAP1 binders from COS7 cell lysate, primary screen, small-molecule microarray, 635/667 nm fluorescence (AID 1116); conditions: COS7-hLAP1 lysate binding, 635 nm fluorescence, higher = more signal
Torsin-1A-interacting protein 1 (Homo sapiens), sequence (Q5JTV8 whole entry, looked up): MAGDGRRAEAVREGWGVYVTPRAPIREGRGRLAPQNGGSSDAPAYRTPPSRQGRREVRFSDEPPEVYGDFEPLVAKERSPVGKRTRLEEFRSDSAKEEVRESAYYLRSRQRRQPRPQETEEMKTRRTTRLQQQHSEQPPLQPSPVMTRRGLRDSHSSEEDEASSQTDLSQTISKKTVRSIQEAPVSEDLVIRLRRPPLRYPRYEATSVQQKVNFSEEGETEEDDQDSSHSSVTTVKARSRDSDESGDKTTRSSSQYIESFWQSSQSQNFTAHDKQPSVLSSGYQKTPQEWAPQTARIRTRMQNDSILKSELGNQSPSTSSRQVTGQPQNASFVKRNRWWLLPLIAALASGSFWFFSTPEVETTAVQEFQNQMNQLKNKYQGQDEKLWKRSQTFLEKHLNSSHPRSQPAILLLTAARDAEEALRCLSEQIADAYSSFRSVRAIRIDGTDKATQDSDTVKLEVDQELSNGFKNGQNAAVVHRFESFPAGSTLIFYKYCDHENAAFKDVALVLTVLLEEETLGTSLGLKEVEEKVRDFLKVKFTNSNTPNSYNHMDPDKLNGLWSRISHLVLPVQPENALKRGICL

[20] = biological target: Alpha-bungarotoxin (Bungarus multicinctus) (UniProt P60615); assay: alpha-bungarotoxin binders on microarray, profiling panel, artefact control for SMM control protein annotation, biochemical, small-molecule microarray, Alexa647 label, 635/667 nm fluorescence (AID 1117); conditions: alpha-BTX-A647 binding fluorescence, higher = more signal
Alpha-bungarotoxin (Bungarus multicinctus), sequence (P60615 whole entry, looked up): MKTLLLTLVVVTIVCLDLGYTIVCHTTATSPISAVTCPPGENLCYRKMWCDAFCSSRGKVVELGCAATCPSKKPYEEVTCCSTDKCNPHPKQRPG

Row | SMILES | composite z-score [1] | composite z-score [2] | composite z-score [3] | z-score [4] | composite z-score [5] | composite z-score [6] | composite z-score [7] | composite z-score [8] | composite z-score [9] | composite z-score [10] | composite z-score [11] | z-score [12] | composite z-score [13] | composite z-score [14] | composite z-score [15] | composite z-score [16] | composite z-score [17] | composite z-score [18] | composite z-score [19] | composite z-score [20]
1 | COc1ccc([Si](C)(C)[C@H]2[C@H](CCn3cc([C@H](O)c4ccccc4)nn3)O[C@@]3(C(=O)N(Cc4cccc(N5CCC5=O)c4)c4ccccc43)[C@@H]2C)cc1 | 1.32 | -0.144 | -0.206 | -1.4 (inactive) | 0.66 | -0.113 | -0.0533 | -0.108 | -0.0723 | 0.714 | -0.268 | -1.73 | 0.183 | 0.318 | 0.193 | -0.114 | 0.0278 | -0.118 | 0.412 | 0.167
2 | CC(C)CNC(=O)[C@@H]1c2ccccc2C(=O)N(Cc2cc(C(F)(F)F)cc(C(F)(F)F)c2)[C@H]1c1ccc(CO)cc1 | -0.46 | 0.416 | 0.822 | -0.827 (inactive) | -0.633 | -1.32 | -0.88 | -0.736 | -0.439 | -0.575 | -0.337 | -0.195 | -0.488 | -0.128 | 0.401 | 0.0437 | -0.155 | -0.247 | -0.0708 | -0.141
3 | CCCCCN1CC=CC23O[C@@H]4C=CCOC(=O)[C@@H]4[C@H]2C(=O)N(CCCO)[C@@H]3C1=O (stereo not given in full) | 1.63 | -0.263 | 0.359 | -1.76 (inactive) | -0.519 | 0.462 | -0.681 | -0.264 | -0.49 | 0.908 | 1.35 | -0.538 | -0.642 | -0.568 | 0.487 | -0.204 | -0.0709 | 0.0707 | 2.65 | -0.339
4 | CC(C)(C)N1CC=CC23O[C@@H]4/C=C\CCCOC(=O)C4[C@H]2C(=O)N(CCO)[C@@H]3C1=O (stereo not given in full) | 1.59 | -0.0986 | -0.0141 | -0.639 (inactive) | -0.142 | -0.764 | -0.932 | -1.28 | -0.377 | 0.0995 | -0.365 | -0.95 | -0.679 | -0.0083 | 0.443 | -0.18 | 0.0121 | -0.261 | -0.231 | -0.709
5 | CC1=C2[C@@H](CCc3ccccc3)OB(O)C[C@@H]2n2c(=O)n(-c3ccccc3)c(=O)n2C1 | 0.897 | -0.0992 | -0.339 | 0.72 (inactive) | 0.355 | 0.255 | 0.249 | 0.894 | 0.565 | 0.421 | 0.352 | -1.23 | 0.664 | 0.177 | -0.878 | -0.096 | 0.133 | -0.198 | 0.543 | -0.027
6 | C=C(COC)/C(=C/C[C@H](OC(=O)c1ccncc1)c1cccc(OCCO)c1)c1cc(C(=O)OC)ccc1OC | 0.901 | -0.0771 | 0.195 | -0.147 (inactive) | 0.837 | -0.208 | -0.353 | 0.0001 | -0.0833 | 0.533 | -1.16 | -1.67 | 0.229 | -0.0871 | -0.46 | -0.156 | -0.0769 | -0.104 | 0.516 | 1.29
7 | CC(C)C(=C=CC[C@H](O)c1cccc(OCCO)c1)C[C@H](O)COCc1ccccc1 | 0.845 | -0.27 | -0.154 | 0.102 (inactive) | 0.876 | -0.376 | -0.379 | -0.0234 | 0.116 | 0.405 | 0.0677 | -0.285 | -0.0641 | -0.53 | -0.981 | -0.096 | 0.0062 | 0.0308 | 1.14 | 0.0589
8 | [N-]=[N+]=NCc1ccccc1C[C@]1(C(=O)O)N=C(c2ccc(OCCCO)cc2)O[C@H]1c1ccccc1 | 1.44 | 0.181 | 1.06 | 0.624 (inactive) | -0.2 | 0.102 | -1 | -0.627 | -0.94 | 0.884 | 0.903 | -0.748 | -1.18 | 1.17 | 0.671 | -0.096 | -0.0626 | 1.29 | 3.14 | 0.966
9 | O=C1O[C@H](c2ccccc2)[C@H](c2ccccc2)N2[C@H]1[C@@H](C(=O)O)[C@]1(C(=O)Nc3ccc(C#CC4(O)CCCCCC4)cc31)[C@H]2c1ccc(OCCO)cc1 | 0.303 | 0.2 | 0.388 | -0.117 (inactive) | 0.299 | 0.132 | -0.329 | 0.418 | -0.623 | -0.374 | 1.5 | -1.77 | -0.418 | 1.89 | 0.475 | 0.0692 | 0.0048 | 0.0028 | 0.535 | 2.21
10 | Cc1ccc([C@H]2C(C(=O)O)=C[C@@H](C)N2S(=O)(=O)c2ccc(C)cc2)cc1 | 1.23 | 0.353 | 0.841 | 0.709 (inactive) | -0.564 | -0.107 | -0.19 | -0.525 | -1.13 | 1.02 | 0.801 | 0.537 | -0.942 | 1 | 0.0248 | -0.0478 | 0.0062 | -0.0827 | 0.917 | 1.57
11 | CCCCC=C[C@@H](NC(=O)c1cccs1)c1ccccc1 | -0.15 | -0.0451 | 0.359 | -3.77 (inactive) | 0.44 | 0.476 | -0.273 | -0.171 | 0.13 | 0.764 | 0.861 | -2.74 | -0.286 | 0.524 | 0.906 | -0.124 | 0.166 | -0.269 | 0.159 | 0.748
